Screens (PubChem)
Pf Dd2 growth – Plasmodium falciparum Dd2 growth inhibition; P. falciparum Dd2 growth, SYBR Green, 72 h; Potency, µM (series often up to 28.9 µM), for the others: at the top dose activity, negative = inhibition, hits mostly inhibitors; 120,000 compounds, 4.3% hits; AID 1347417; active = well fitted inhibition curve with a large enough effect;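 note: plate controls were DMSO vehicle for no effect and reference drug for full effect; nearly all actives have a fitted effect of over 65% in size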
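Readout: SYBR Green fluorescence, 485 nm excitation, 535 nm emission, after ~16 h lysis at 37C. Before that, Dd2-infected red cells (2.5% hematocrit) grew 72 h with compound, 29 uM top final concentration.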
* marks the source's active call; other numbers are inactive results; i = inactive; ! = not active in a repeat; [ ] = another dose, or the depositor's remark. The sample as a whole holds a higher share of hits than the screen did. Potency is the fitted concentration of half-maximal effect.

SMILES	Pf Dd2 growth
C[S+](=O)([O-])NCCn1ccc2cc(OC3CCN(C(=O)C4CCCC4)CC3)cnc21	i
CN1CCN(c2ccc(-c3cn(C)c(=O)n4cc(CNc5ccccc5)nc34)cn2)CC1	-14%[44.1 µM]
CCOC(=O)c1cccc(NC(=O)C2CCCN(S(=O)(=O)c3cc(Br)cc4c3N(C(=O)CC)CC4)C2)c1 (stereo not drawn)	-23%
Cc1ccc(CNC(=O)C2(Cc3ccccc3)CCCCC(=O)N2)cc1 (stereo not drawn)	-19%
Cc1ccccc1-n1c(SCc2ccc(Cl)cc2)nc2[nH]ncc2c1=O	10µM*
COCCNC(=O)[C@H]1C[C@H](Oc2ccccc2)CN1C(=O)c1ccco1	8%
O=C1NC(=NC2CCCC2)C2(CCCN(CC3CCCCC3)C2)N1c1cc(F)cc(F)c1 (stereo not drawn)	4.5µM*
CCNC(=O)NCC1c2cc(OC)c(OC)cc2CCN1C(=O)Nc1ccc(C)cc1 (stereo not drawn)	i
COC(=O)c1ccccc1NC(=O)c1cc2c(-c3ccc(OC)c(OC)c3)nn(C)c2s1	14%
CCOC(=O)CCNC(=O)N1CCC(Oc2ncccc2C(=O)N2CCOCC2)C1 (stereo not drawn)	-3%
COc1ccc(-c2oc3ncn4nc(-c5cccc(C)c5)nc4c3c2-c2ccc(OC)cc2)cc1	24%
Cc1cc(CN2CCC3(C2)C(=O)N(c2ccccc2)c2ccccc23)no1 (stereo not drawn)	-18%
C[C@@H]1C(=O)O[C@H]2[C@H]1CC[C@@]1(C)Cc3sc(NCc4ccccc4)nc3[C@@H](C)[C@H]21	-18%[44.1 µM]
CCN1c2cc(C(=O)NCCC3=CCCCC3)ccc2C(=O)N2CCCCC21 (stereo not drawn)	i
CCOC(=O)c1c(NC(=O)COc2ccccc2F)sc2c1CCCC2	-12%
COCCN1CC(CO)C2(CCN(C3CCSCC3)CC2)C1 (stereo not drawn)	14%
Cc1ccc(N(CC(O)Cn2c3ccccc3c3ccccc32)S(=O)(=O)c2ccc(F)cc2)cc1 (stereo not drawn)	13µM*
Cc1ccc(OCC(=O)N2CCN(CCc3ccncc3)CC2)cc1C	10µM*
COc1cccc(-c2ccc(NC(=O)C3CCCN(Cc4cc(C(C)C)n[nH]4)C3)cc2)c1 (stereo not drawn)	11µM*
Cc1[nH]c2ccccc2c1CC(=O)NCc1ccccc1-n1cncn1	2%
O=C(Cc1c[nH]c2ncc(-c3cccnc3)cc12)Nc1ccc(C(F)(F)F)cc1	-25%[44.1 µM]
COc1ccccc1CN1CCC(N2Cc3cnc(C)n3C2=O)CC1	i
Cn1cccc1CN1CCC2(C1)C(=NC1CCCCC1)NC(=O)N2c1cccnc1 (stereo not drawn)	-4%
Cc1cc(CNC(=O)[C@@H]2CCC[C@@H](NC(=O)C3CCCC3)CN(C)C(=O)C2)no1	-14%[44.1 µM]
O=C1CC2(CCN(CC3CC3)CC2)Oc2ccccc21	i
SMILES	Pf Dd2 growth
CC(=O)N1CCC(N2CC[C@H](CO)[C@H](N(C)C)C2)CC1	6%
Cc1ccc(CN2C(=O)OC(c3cccc(NC(=O)c4cccs4)c3)C2C(=O)NC2CC2)cc1 (stereo not drawn)	-18%
CCS(=O)(=O)c1ncc(Cl)c(C(=O)Nc2c(C(=O)Nc3cccc(C)c3)oc3ccccc23)n1	-22%
Cc1cccc(OCC(=O)N2CCC(c3n[nH]c(=O)n3Cc3ccc(F)cc3)CC2)c1	11µM*
COc1ccc(S(=O)(=O)N2C[C@@H]3C[C@H](C2)c2c(NC(=O)c4cncnc4)ccc(=O)n2C3)cc1	-9%
C=CCc1ccccc1OCCN(C)Cc1ncnn1CC	-13%
CCOC(=O)C1(Cc2cccc(OC)c2)CCCN(Cc2cnc[nH]2)C1 (stereo not drawn)	i
Cn1nnnc1C1CCCN(C(=O)c2ccc(F)cc2)C1 (stereo not drawn)	9%
CCOCCn1nc(C)cc1C(=O)N1C[C@@H](CN2CCCCC2)[C@@H](CO)C1	17%
COc1ccc(-n2c(SCC(=O)NCc3ccc(C)cc3)nc3n[nH]c(C)c3c2=N)cc1	10µM*
CCN1C(=O)CCC2(C(=O)NC(C)C)CCCC=C12 (stereo not drawn)	0%
Cc1ccc(CCNC(=O)CN(c2ccc(C)cc2)S(=O)(=O)c2c(C)noc2C)cc1	11%
O=C(NCc1ccc(OC(F)(F)F)cc1)N1CCCC(Cn2cnc3cccnc32)C1 (stereo not drawn)	7.1µM*
O=C(NCc1ccccc1)c1ccc(CS(=O)(=O)c2c(Cl)cccc2Cl)o1	i
COc1ccc(OC)c(NC(=O)Cn2cc(S(=O)(=O)c3ccccc3)c(=O)c3cc(C)ccc32)c1	i
Cc1cnc(CC2CCN(Cc3ccc(F)cc3F)C2)n1CC1CC1 (stereo not drawn)	-5%
COc1ccc(CNC(=O)CSc2ncc3c(n2)-c2ccc(Cl)cc2N(Cc2ccc(F)cc2)S3(=O)=O)cc1OC	11µM*
CC(C)CCN1CC2(COCC(=O)N(Cc3cccc(OC(F)(F)F)c3)C2)C1	25%[44.1 µM]
COCCN1C(=O)C(CC(=O)NCCc2ccccc2)=C2CCCCC21 (stereo not drawn)	-8%
COCCCNC(=O)CSc1nc2c(sc3ccccc32)c(=O)n1CCCC(=O)NCCOC	-20%
CN(C)C[C@@H]1CN(Cc2cccnc2)C[C@H]1NC(=O)c1ccccc1Cl	-12%
COc1ccc(C(=O)N2CC(c3nnc(-c4ccc(C)cc4)o3)C3(CCOCC3)C2)cc1 (stereo not drawn)	-25%
CCCC1COCCN1C(=O)c1cccc(CC2CCNCC2)c1 (stereo not drawn)	-2%
